# The supplement of paper PMC6555819
# Tests used:
# Experiment in all cases: PBM binding z-score (relative to random genomic background probes); higher = stronger binding; sequences stand for … in GC…GCGATTGACAGCGTAGAATGAAGG
# [1] = test system: PPARg:RXRa DBDmut IVT, anti-RXR (DBD mutation: RXRa K156A/R161A, NR concentration 270 nM, RXRa partner concentration 90 nM)
# Method in brief: (§1)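 Probes were double-stranded and carried 34-nt variable regions with direct-repeat seeds, single-nucleotide variants, half-site ablations and random human genomic background sequences, printed on custom Agilent 4×180K protein-binding microarrays. Arrays were incubated 1 h with ligand-free nuclear receptor dimers in PBS pH 7.4, 2% milk, 0.02% Triton X-100, 1 mM DTT, 0.2 mg/mL BSA and 0.4 mg/ml salmon testes DNA. Antibodies against each partner (one per run) detected binding, and scanned fluorescence was regression-normalized. Binding z-scores use the random background probes as reference.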
# [2] = test system: PPARg:RXRa IVT, anti-PPARg (NR concentration 270 nM, RXRa partner concentration 90 nM)
# Method in brief: as §1
# [3] = test system: PPARg DBDmut:RXRa IVT, anti-PPARg (DBD mutation: PPARg1 K132A/R137A, NR concentration 270 nM, RXRa partner concentration 90 nM)
# Method in brief: as §1
# [4] = test system: PPARg DBDmut IVT, anti-PPARg (DBD mutation: PPARg1 K132A/R137A, NR concentration 270 nM)
# Method in brief: as §1
# [5] = test system: PPARg homodimer (NR concentration 180 nM)
# Method in brief: as §1
# [6] = test system: PXR:RXRa (NR concentration 270 nM, RXRa partner concentration 90 nM)
# Method in brief: as §1
# [7] = test system: PXR homodimer (NR concentration 270 nM)
# Method in brief: as §1
# [8] = test system: RARa:RXR (NR concentration 270 nM, RXRa partner concentration 90 nM)
# Method in brief: as §1
# [9] = test system: RARa homodimer (NR concentration 270 nM)
# Method in brief: as §1
# [10] = test system: RARb:RXRa (NR concentration 270 nM, RXRa partner concentration 90 nM)
# Method in brief: as §1
# [11] = test system: RARb homodimer (NR concentration 270 nM)
# Method in brief: as §1
# [12] = test system: RARg:RXRa (NR concentration 270 nM, RXRa partner concentration 90 nM)
# Method in brief: as §1
# [13] = test system: RARg homodimer (NR concentration 270 nM)
# Method in brief: as §1
# [14] = test system: RXRa DBDmut IVT, anti-RXR (DBD mutation: RXRa K156A/R161A, NR concentration 90 nM)
# Method in brief: as §1
# [15] = test system: RXRa homodimer (NR concentration 180 nM)
# Method in brief: as §1
# [16] = test system: THRa:RXRa (NR concentration 90 nM, RXRa partner concentration 90 nM)
# Method in brief: as §1
# [17] = test system: THRa homodimer (NR concentration 90 nM)
# Method in brief: as §1
# [18] = test system: VDR homodimer (NR concentration 270 nM)
# Method in brief: as §1
Sequence,PBM binding z-score [1],PBM binding z-score [2],PBM binding z-score [3],PBM binding z-score [4],PBM binding z-score [5],PBM binding z-score [6],PBM binding z-score [7],PBM binding z-score [8],PBM binding z-score [9],PBM binding z-score [10],PBM binding z-score [11],PBM binding z-score [12],PBM binding z-score [13],PBM binding z-score [14],PBM binding z-score [15],PBM binding z-score [16],PBM binding z-score [17],PBM binding z-score [18]
CAAACTAGGTCACAGAGTTCAAAGTCCGTGCGTA,8.6,9.07,5.41,5.72,4.68,6.97,14.2,5.88,1.27,4.91,4.74,6.06,6.71,4.25,5.69,4.03,1.96,9.52
CCTTACTGGTCACGAGGTTATAGCACGACGAGCG,1.37,2.01,1.13,0.311,1.78,1.55,0.447,2.19,1.15,2.46,1.98,2.5,1.86,0.396,2.28,1.91,1.11,1.13
AGTGAAAGTTCACTAGGTAACGTAAGATTCAGCT,2.6,4.86,1.41,0.57,2.04,3.61,2,3.07,0.607,4.44,3.4,4.46,5.32,3.84,3.77,1.96,-0.00547,3.15
ATCGAAAGGTCGAAGGTAAGTATACCCACCCGAA,-0.0708,1.49,0.751,0.919,0.93,2.6,0.149,3.27,0.263,3.59,2.18,3.86,3.99,0.89,4.24,1.86,0.0677,0.843
CCTGTTAGGTCATGGTCAGCTAATCTACAGTATG,3.41,2.86,0.756,1.29,2.12,1.77,0.504,2.9,0.828,4.16,3.36,4.05,4.61,2,2.89,3.73,2.91,0.791
TAGCCTAGGTCATGCGGGCCAGTATGGTGTCGGC,1.73,2.9,-0.0668,-0.181,0.816,1.42,-0.582,2.52,-0.311,3.65,2.86,4.2,4.58,0.269,3.23,2.96,1.07,0.682
CCGACTGGCGCAAGGTTACCATAACGCACAGCCA,0.00884,-0.432,-1.08,-0.725,0.0939,0.262,-0.271,0.604,-0.0192,0.871,0.818,0.543,0.602,0.0804,0.892,1.23,0.443,-0.0582
TCTCGGAGGGCACGAAAGGTCAGAGCTCGACATC,1.78,2.45,-0.111,-0.16,3,5.57,0.576,5.45,0.74,4.79,5.03,6.01,6.16,1.09,5.58,4.4,0.163,1.1
CCTACTGGGCCAAAAAGGGCATTGATGCCGATAA,3.27,2.46,-1.19,-0.893,0.55,-0.0509,-0.102,-0.0363,-0.572,1.49,1.32,0.413,0.776,-0.51,0.0736,0.26,-0.987,0.107
ACTCCGAGGACAAAGGTCAGAGCTACGCCAGTGA,1.44,4.05,0.71,-0.0719,6.93,4.53,0.63,5.82,2.61,4.58,4.47,6.28,5.92,1.97,6.11,4.27,2.29,1.67
TCATATAGGTCAAGGTGAAAGTCGAACGATATGA,6.82,7.8,3.34,3.56,2.98,3.06,0.0786,3.99,0.732,4.84,3.84,5.31,5.43,1.56,5.05,3.47,1.36,0.356
ATCTCTAGGTAAAGATAGTTCAGTTAATGCAAAT,2.3,1.96,0.842,0.769,1.02,1.26,0.841,0.925,1.28,0.672,1.19,0.937,0.915,0.536,0.419,1.27,0.471,0.927
CTTCAAAGTTCAACTAAGGTAACGTAAAGCACGC,0.299,1.44,1.35,1.17,3.47,5.58,4.16,4.32,2.15,5.19,4.33,5.92,6.84,4.36,5.26,5.38,2.06,3.94
GCTAGCAGGCCATTTGGGTCATTCAATGACGGGC,2.06,2.04,-1.48,-1.11,-0.184,0.822,0.976,0.854,-0.862,1.28,1.64,0.979,1.01,0.394,0.908,1.82,0.24,1.21
GCGACTGGGGCAAAGCAGGTTAGCATAAGGTTGG,4.21,3.26,-0.633,-1.6,-0.037,-0.216,-0.676,0.00756,-0.55,0.773,0.654,0.256,0.429,-0.341,0.0651,2.28,-0.225,-0.542
GCTATCAGTTGAAAGGGCAACCGAATGATTCTCG,0.18,0.3,-0.111,-0.549,0.562,0.584,-0.393,1.25,-0.381,2.07,1.81,1.22,1.28,0.45,1.26,0.693,-0.411,-0.03
